An excerpt weighted towards active compounds, which were near 18% of everything screened.
IL1B secr inh – inhibitors of inflammasome signaling (IL-1 beta secretion); THP-1 LPS/ATP IL-1B secretion, AlphaLISA, 16 h; hits give low values; activity change, % at 57.5 µM; 4.7% of 360,000 active; AID 743279; in the data active = activity change below about -50%; inconclusive = mostly about -30% to -49%
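Secreted IL-1B measured by AlphaLISA bead assay after 16 h compound exposure of THP-1 cells; compounds (final up to 57.5 uM) added 1 h before LPS (250 ng/mL) and ATP (1.25 mM) stimulation; lower signal means less secretion.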
TDP1 block – TDP1 (human) enzyme inhibition. Q9NUW8. recombinant TDP1, AlphaScreen DNA substrate cleavage. Potency, µM (top dose mostly 130 µM), for the others: at the highest dose activity change, negative = inhibition, hits mostly inhibitors. 0.28% of 350,000 active. AID 485290; also: potency is read from the fitted curve at half-maximal effect; nearly all actives have a fitted effect of over 40% in size
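Steps: enzyme plus compound, 15 min RT; add biotin/phosphotyrosine-FITC oligonucleotide (15 nM final), react 5 min; add donor/acceptor beads (10 ug/ml final), 10 min; read AlphaScreen. Tdp1 at 1 nM final.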
Six1-Eya2 inh – blocks human Six1 binding to Eya2. Q15475+O00167. AlphaScreen GST-Six1/His-Eya2 binding, biochemical; hits give low values. activity change, % (no concentration beside the values). 0.56% of 360,000 active; in the data active = activity change below about -65%; inconclusive = mostly about -30% to -63%
Target sequence (O00167 whole entry, looked up): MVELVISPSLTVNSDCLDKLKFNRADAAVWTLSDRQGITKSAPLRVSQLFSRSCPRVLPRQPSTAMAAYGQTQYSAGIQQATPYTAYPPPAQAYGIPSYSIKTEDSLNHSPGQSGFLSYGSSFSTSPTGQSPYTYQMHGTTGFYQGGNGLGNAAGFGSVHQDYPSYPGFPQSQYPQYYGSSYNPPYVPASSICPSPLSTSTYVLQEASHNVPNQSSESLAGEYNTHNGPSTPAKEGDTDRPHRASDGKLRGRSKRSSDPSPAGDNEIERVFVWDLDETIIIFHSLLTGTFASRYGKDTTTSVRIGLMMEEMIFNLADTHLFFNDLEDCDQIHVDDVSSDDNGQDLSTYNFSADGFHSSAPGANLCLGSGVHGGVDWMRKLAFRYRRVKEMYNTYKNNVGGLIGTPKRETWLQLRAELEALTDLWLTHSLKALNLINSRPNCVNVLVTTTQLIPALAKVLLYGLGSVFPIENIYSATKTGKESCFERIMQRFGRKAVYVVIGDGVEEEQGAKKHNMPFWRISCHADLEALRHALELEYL
Target sequence (Q15475 whole entry, looked up): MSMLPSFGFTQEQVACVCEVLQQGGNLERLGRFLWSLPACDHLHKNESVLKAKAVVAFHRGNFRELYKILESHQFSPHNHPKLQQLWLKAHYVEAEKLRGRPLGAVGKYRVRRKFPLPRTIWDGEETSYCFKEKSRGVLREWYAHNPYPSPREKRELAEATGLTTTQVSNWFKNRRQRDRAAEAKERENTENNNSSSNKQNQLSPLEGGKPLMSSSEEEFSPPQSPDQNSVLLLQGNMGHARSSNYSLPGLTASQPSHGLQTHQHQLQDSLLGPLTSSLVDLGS
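Homogeneous AlphaScreen proximity assay pairing GST-Six1 with His-tagged Eya2 (added as 5X mix: 250 nM and 500 nM) in 50 mM Tris pH 8.0, 300 mM NaCl, 1 mM TCEP. Glutathione donor and nickel acceptor beads; 1 h, 37 °C, dark.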
CtBP-E1A blk – blocks the CtBP interaction with E1A; 0.49% of 340,000 active; AID 651724; activity change, % (concentration not given with the values); AlphaScreen GST-E1A/His-CtBP binding, 1536-well; hits give low values; in the data active = activity change below about -65%; inconclusive = mostly about -30% to -63%
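Homogeneous bead-based format: GST-tagged E1A captured on glutathione donor beads, His-tagged CtBP on nickel acceptor beads; compounds precede bead addition by 2 h at 37 °C.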
TDP1 cell CPT – growth inhibition of DT40 Tdp1-/-;hTDP1 cells with camptothecin (screen for TDP1 inhibitors); chicken DT40 Tdp1-/-;hTDP1 cells + 20 nM CPT, ATP luminescence, 48 h; Potency, µM (titrated, usually from 46.2 µM), without a hit: at the top dose activity change, negative = growth inhibition, usual class: inhibitors; 12% of 420,000 active; AID 686979; also: potency is read from the fitted curve at half-maximal effect; nearly all actives have a fitted effect of over 55% in size
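Cell growth measured by CellTiter-Glo luminescence after a minimum 48 h, 37 C compound exposure with 20 nM CPT in Tdp1-knockout DT40 cells stably expressing hTDP1, seeded 400/well; qHTS titration format.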
DT40 TDP1 no CPT – qHTS for Inhibitors of human tyrosyl-DNA phosphodiesterase 1 (TDP1): qHTS in cells in absence of CPT | DT40 Tdp1-/- hTDP1 cells, no CPT, ATP luminescence, 48 h | Potency, µM (titrated, usually from 46.2 µM), for the others: at the top dose activity change, negative = growth inhibition, usual class: inhibitors | 15% of 420,000 active; also: potency is read from the fitted curve at half-maximal effect; nearly all actives have a fitted effect of over 55% in size
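Chicken DT40 Tdp1-/- cells complemented with human TDP1, screened without camptothecin (DMSO vehicle only), 400 cells/well. Compounds pin-transferred, cells incubated at 37 °C for at least 48 hr. Growth read as ATP-dependent luminescence (CellTiter-Glo, 30 min at RT).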
Numbers without * were called inactive; u = inconclusive; x = no result given; ! = a repeat was not active; [ ] = remark or other dose. Unless noted, calls follow the shape of the dose curve; as a rule, active = well fitted curve in the direction sought with a large enough effect; inconclusive = small, poorly fitted or top-dose-only effect, or another doubt; inactive = no such curve, though single readings can be large; an effect the other way counts as inactive or inconclusive. % is scaled to controls: 0 for no effect and ±100 for the full control effect.

SMILES	IL1B secr inh	TDP1 block	Six1-Eya2 inh	CtBP-E1A blk	TDP1 cell CPT	DT40 TDP1 no CPT
O=C(O)c1cc[c]([Hg][Cl])cc1	-101*	u	-4	u	0.65µM*	0.92µM*
O=C(CN1C(=O)c2ccccc2C1=O)N1CCN(c2nnc(-c3ccccc3)c3ccccc23)CC1	10	2%	1	2	-19%	u
O=C(CI)c1ccc(Cl)cc1	x	x	x	x	-20%	-4%
CCOc1ccc(-n2c(O)c(N=Nc3c(C)n(C)n(-c4ccccc4)c3=O)c(=O)[nH]c2=O)cc1	30	10%	-90*	-91*	-1%	-15%
CNc1ccc2oc(C[C@H]3O[C@]4(CC[C@H]3C)O[C@H]([C@H](C)C(=O)c3ccc[nH]3)[C@H](C)C[C@H]4C)nc2c1C(=O)O	x	26%[56.1 µM]	x	x	1.5µM*	1.1µM*
CC1CN1P1(=O)OCC(C)([N+](=O)[O-])CO1 (centres undefined)	20	x	8	-2	u	u
COC(=O)C1=C(c2ccc(OC)c(OC)c2)C[C@@H]2CC[C@H]1N2C(=O)N1CCC(C)CC1	9	0%	0	3	21µM*	10µM*
Cc1ncc(CN2CCCC(C(=O)c3ccc(C(C)(C)C)cc3)C2)s1 (centres undefined)	-29	7%	-15	0	21µM*	12µM*
Oc1ccc(Cl)cc1Cc1ccccc1	12	2%	-1	-2	31µM*	22µM*
CN1CCN(/N=C/c2c(O)n(CCC3=CCCCC3)c(=S)[nH]c2=O)CC1	-13	1%	4	0	-20%	-6%
CSC(=Nc1ccccc1)c1c(O)n(C)c(=O)n(C)c1=O	8	6%	-2	2	-12%	-8%
COC(=O)C1=C(c2cccc(C#N)c2)C[C@@H]2CC[C@H]1N2C(=O)N1CCOCC1	18	0%	25	4	-19%	u
CCCCCSc1cc(OC)c(CCNC)cc1OC	0	3%	u	-23	16µM*	16µM*
O=C(NCCc1ccccc1)c1ccc2nccnc2c1	8	-3%	0	8	u	-23%
COC(=O)C1=C(c2ccc(OCc3ccccc3)c(F)c2)C[C@@H]2CC[C@H]1N2C	-25	x	-9	-1	u	23µM*
O=C(Nc1ccc(Br)cc1)c1ccc(Cl)c(S(=O)(=O)N2CCCCCC2)c1	x	12%	x	x	u	16µM*
COc1ccc(N=C(C)c2c(O)n(C3CCCCC3)c(=O)[nH]c2=O)c(OC)c1	11	5%	1	4	-27%	u
CCCC[N+]12C3C[C@H](C4[C@H](O)[C@]5(C[C@@H]41)c1ccccc1N(C)[C@@H]35)[C@H](CC)[C@H]2O (some centres undefined)	-13	x	-4	x	u	u
ClCCN(CCCl)c1ccc(/C=C/c2ccnc3ccccc23)cc1	x	x	x	x	4µM*	3.5µM*
CC1CCN2c3nc4ccccn4c(=O)c3CC3(C(=O)N(C)C(=O)N(C)C3=O)C2C1 (centres undefined)	19	3%	2	3	2%	-9%
CN[C@@H](C)[C@H]1CC[C@@H](N)[C@@H](O[C@@H]2[C@@H](O)[C@@H](O[C@H]3OC[C@@](C)(O)[C@@H](NC)[C@@H]3O)[C@H](N)C[C@@H]2N)O1 (tested in a mixture with another compound)	x	9%[56.1 µM]	x	x	x	x
Cc1ccc(NC(=O)COC(=O)CCc2c[nH]c3ccccc23)cc1[N+](=O)[O-]	13	4%	u	u	u	9%
CN(C)[C@@H]1C(=O)C(C(N)=O)=C(O)[C@@]2(O)C(=O)C3=C(O)c4c(O)ccc(Cl)c4[C@@](C)(O)[C@H]3C[C@@H]12	-4	x	-7	-11	15µM*!	u
C#CCN(C)C(C)Cc1ccccc1 (centres undefined)	-15	3%	6	1	u	3.7µM*
COc1ccc(CC(=O)N2CCN(C)CC2)cc1	-15	-3%	-3	-15	8%	10%
SMILES	IL1B secr inh	TDP1 block	Six1-Eya2 inh	CtBP-E1A blk	TDP1 cell CPT	DT40 TDP1 no CPT
COc1ccc(C(=O)C2CCCN(Cc3ccccn3)C2)c(OC)c1 (centres undefined)	10	2%	-3	x	21µM*	15µM*
CCNC(=O)C1CCCN(Cc2cc(C(F)(F)F)ccc2Cl)CC1 (centres undefined)	26	x	0	4	26µM*	u
CCOC(=O)c1c(C)n(Cc2ccccc2)c2ccc(OCC(O)CNC(C)(C)C)cc12 (centres undefined)	-96*	x	2	-16	u	18µM*
CCOC(=O)c1ncn2c1CN(C)C(=O)c1cc(F)ccc1-2	-53*	11%[56.1 µM]	0	-12	u	-19%
COc1ccc(CNC(=O)c2cnn3c(C)c(Cc4ccc(F)cc4)c(C)nc23)cc1	x	0%	x	x	16µM*	15µM*
O=C(Cc1ccccc1)N1CCN(Cc2cccc(Br)c2)CC1	-3	-2%	-3	3	u	u
O=P(O)(Oc1ccccc1)c1ccccc1	0	x	1	13	-14%	-13%
CC[C@H]1CN(C)C[C@@]2(C(=O)OC)Cc3c([nH]c4ccccc34)C(=O)C[C@@H]12	5	x	10	5	13%	13%
COc1ccc(C2=C(C(C)=O)Sc3nnc(-c4ccc(Cl)cc4)n3N2C(C)=O)cc1OC	x	0%	x	x	4.1µM*	2.3µM*
Cc1ccc(CCNC(=O)C2CCCN(Cc3nc(-c4cccc(Cl)c4)oc3C)C2)cc1 (centres undefined)	x	3%	x	x	12µM*	15µM*
O=C(NC1CC1)c1cn(Cc2ccccc2)nc1-c1ccccc1	-4	0%	-4	11	12%	-16%
CSc1ncc(CN2CCCC(C(=O)c3sccc3C)C2)cn1 (centres undefined)	54	-1%	1	-2	u	u
COc1ccc2[nH]cc(CCN(C(C)C)C(C)C)c2c1	x	x	x	x	u	-28%[92.5 µM]
Cc1ccc(S(=O)(=O)N2CCN(C(=O)COC(=O)Cc3ccccc3)CC2)c(C)c1	2	-11%	3	-2	-19%	u
C=C1N2CCC(CC2)C1(O)c1ccc(C)cc1 (centres undefined)	-3	8%	4	1	4%	-1%
Cc1cccc(-n2c(O)c(C=Nc3ccc(Br)cn3)c(=O)[nH]c2=O)c1	11	0%	-3	0	10µM*	16µM*
O=C(c1csnn1)N1CCC2(CC1)CN(Cc1ccncc1)C2	x	x	x	x	7%	-3%

Bioassay records: PubChem, National Center for Advancing Translational Sciences (NCATS)
